# Reference: the antibiotic and cytotoxicity screens of Wong et al. (2023)
# Among all 39,000 compounds or so, about 1,500 (3.8%) were called active. The list comes from a sample in which actives are over-represented; it also holds similar structures and randomly drawn compounds.
# System: HSkMC (human skeletal muscle cells)
# Assay: cytotoxicity call (relative viability < 0.9)
# Conditions: 10 µM
row,Structure (SMILES),cytotoxicity call
1,C[C@@H]1CCCCO[C@@H](CN(C)Cc2ccc(C(=O)Nc3ccccc3N)cc2)[C@@H](C)CN([C@H](C)CO)C(=O)c2cc(NC(=O)Nc3cccc4ccccc34)ccc2O1,inactive
2,C[C@@H]1CN([C@@H](C)CO)C(=O)c2cc(NC(=O)Nc3cccc4ccccc34)ccc2O[C@H]1CN(C)Cc1ccc(C(F)(F)F)cc1,inactive
3,C[C@H](CO)N1C[C@H](C)[C@@H](CN(C)Cc2ccc(Oc3ccccc3)cc2)Oc2c(NC(=O)Cc3ccccc3)cccc2C1=O,inactive
4,CC(C)NC(=O)Nc1ccc2c(c1)CC(=O)N([C@H](C)CO)C[C@@H](C)[C@H](CN(C)C(=O)Nc1ccc3c(c1)OCO3)O2,inactive
5,COc1ccc(S(=O)(=O)N[C@H]2CC[C@@H](CC(=O)N3CCN(c4ccccc4)CC3)O[C@@H]2CO)cc1,inactive
6,Cc1ccc(S(=O)(=O)Nc2ccc3c(c2)CC(=O)N([C@H](C)CO)C[C@@H](C)[C@@H](CN(C)Cc2ccc(Oc4ccccc4)cc2)O3)cc1,inactive
7,C[C@H](O)C#Cc1ccc2c(c1)O[C@H](CN(C)C(=O)Nc1ccccc1)[C@@H](C)CN([C@H](C)CO)S2(=O)=O,inactive
8,O=C(C[C@H]1CC[C@H]2[C@@H](COC[C@H](O)CN2C(=O)Nc2cccc(F)c2)O1)NCCCN1CCOCC1,inactive
9,Cc1nnc(SCC2=C(C(=O)[O-])N3C(=O)C(NC(=O)Cn4cnnn4)C3SC2)s1.[Na+] (configuration not stated),inactive
10,C[C@@H]1CN([C@H](C)CO)C(=O)Cc2cc(NC(=O)Nc3ccc(C(F)(F)F)cc3)ccc2O[C@H]1CN(C)Cc1ccc(C(=O)O)cc1,inactive
11,Cc1noc(C)c1NC(=O)N(C)C[C@@H]1OCCCC[C@H](C)Oc2ccc(NC(=O)NC3CCCCC3)cc2C(=O)N([C@@H](C)CO)C[C@H]1C,inactive
12,COc1ccc(S(=O)(=O)Nc2ccc3c(c2)CC(=O)N([C@H](C)CO)C[C@H](C)[C@H](CN(C)Cc2ccc(-c4ccccc4)cc2)O3)cc1,inactive
13,C[C@H]1CN([C@@H](C)CO)C(=O)c2cccc(NS(=O)(=O)c3ccc(Cl)cc3)c2O[C@H]1CN(C)C(=O)Nc1ccc(C(F)(F)F)cc1,active
14,C[C@@H]1CN([C@@H](C)CO)C(=O)Cc2cc(NC(=O)Cc3ccccc3)ccc2O[C@@H]1CN(C)Cc1ccc(C(F)(F)F)cc1,active
15,C[C@H]1CN([C@@H](C)CO)C(=O)c2cccc(NC(=O)Nc3ccc4c(c3)OCO4)c2O[C@@H]1CN(C)C(=O)Nc1ccc(C(F)(F)F)cc1,inactive
16,COc1ccc(NC(=O)N(C)C[C@@H]2OCCCC[C@@H](C)Oc3ccc(NC(=O)c4ccccc4)cc3C(=O)N([C@@H](C)CO)C[C@H]2C)cc1,inactive
17,CN(C)CC(=O)N1[C@@H]2Cn3c(cccc3=O)[C@H]1[C@@H](C(=O)NCc1ccccc1)[C@@H]2CO,inactive
18,COc1ccc(NC(=O)Nc2ccc3c(c2)C(=O)N([C@@H](C)CO)C[C@H](C)[C@H](CN(C)Cc2ccc4c(c2)OCO4)OCCCC[C@@H](C)O3)cc1,inactive
19,C[C@@H]1CN([C@H](C)CO)C(=O)c2cccc(NC(=O)Nc3ccc(C(F)(F)F)cc3)c2O[C@H]1CN(C)Cc1ccc(Cl)c(Cl)c1,active
20,CC(C)(N)C(=O)N[C@H](COCc1ccccc1)C(=O)N1CCC2(CC1)CN(S(C)(=O)=O)c1ccccc12,active
21,C[C@@H]1CN([C@@H](C)CO)C(=O)c2cccc(NC(=O)Nc3ccccc3)c2O[C@H]1CN(C)Cc1ccc(C(=O)Nc2ccccc2N)cc1,inactive

row,Structure (SMILES),cytotoxicity call
1,COc1ccc(NC(=O)Nc2ccc3c(c2)C(=O)N([C@@H](C)CO)C[C@@H](C)[C@@H](CN(C)Cc2ccc(-c4ccccc4)cc2)O3)cc1,inactive
2,COc1ccc2c3c([nH]c2c1)[C@@H](CO)N(C[C@]13CN(CCc2ccccc2)C1)C(=O)CN1CCOCC1,inactive
3,CN1CCN(C(=O)C[C@H]2CC[C@@H]3[C@H](COC[C@H](O)CN3C(=O)Nc3ccc4c(c3)OCO4)O2)CC1,inactive
4,CN1CCN(c2ccc(OC(F)(F)F)c(Nc3ncc4c(n3)-c3c(c(C(N)=O)nn3CCO)CC4)c2)CC1,active
5,Cc1cc(C(=O)Nc2cccc3c2O[C@@H](CN(C)C(=O)Nc2ccccc2)[C@@H](C)CN([C@@H](C)CO)C3=O)n(C)n1,inactive
6,C[C@H](CO)N1C[C@H](C)[C@@H](CN(C)Cc2ccc(C(F)(F)F)cc2)OCCCC[C@H](C)Oc2ccc(NC(=O)NC3CCCCC3)cc2C1=O,active
7,C[C@@H]1CN([C@H](C)CO)C(=O)c2cc(NS(=O)(=O)c3ccc(F)cc3)ccc2O[C@H]1CN(C)Cc1ccc(Cl)c(Cl)c1,active
8,O=C(NCCN1CCOCC1)c1ccccn1,inactive
9,Cc1noc(C)c1S(=O)(=O)N(C)C[C@@H]1OCCCC[C@H](C)Oc2ccc(NS(C)(=O)=O)cc2C(=O)N([C@H](C)CO)C[C@@H]1C,inactive
10,C[C@H]1CCCCO[C@H](CN(C)Cc2ccc(C(F)(F)F)cc2)[C@@H](C)CN([C@@H](C)CO)C(=O)c2cc(NS(=O)(=O)c3ccc(Cl)cc3)ccc2O1,active
11,C[C@@H]1CCCCO[C@@H](CN(C)CC2CC2)[C@H](C)CN([C@H](C)CO)C(=O)c2cc(NC(=O)Nc3ccc(C(F)(F)F)cc3)ccc2O1,inactive
12,COc1ccc(S(=O)(=O)Nc2ccc3c(c2)C(=O)N([C@@H](C)CO)C[C@@H](C)[C@H](CN(C)S(C)(=O)=O)O3)cc1,inactive
13,CCCCCCCCCCCCC[N+](C)(C)Cc1ccccc1.O.[Cl-],active
14,C[C@H](CO)N1C[C@H](C)[C@@H](CN(C)C(=O)C2CCCCC2)OCCCC[C@H](C)Oc2ccc(NS(=O)(=O)c3ccc(Cl)cc3)cc2C1=O,inactive
15,COC(=O)CCc1c(c/2[nH]c1/C=C/1\N=C(/C=C/3\N=C(/C=C/4\N/C(=C2)[C@]2(C)[C@H](C(=O)OC)C(=CC=C42)C(=O)OC)C(=C3C=C)C)C(=C1CCC(=O)O)C)C,active
16,Cc1ccc(S(=O)(=O)N(C)C[C@H]2Oc3c(NS(=O)(=O)c4c(C)noc4C)cccc3C(=O)N([C@@H](C)CO)C[C@H]2C)cc1,inactive
17,C[C@@H]1CN([C@@H](C)CO)C(=O)c2cc(NC(=O)Nc3ccc(F)cc3)ccc2O[C@@H]1CN(C)CC1CCCCC1,inactive
18,COc1ccc(S(=O)(=O)Nc2ccc3c(c2)C(=O)N([C@H](C)CO)C[C@H](C)[C@@H](CN(C)C(=O)Nc2ccccc2)OCCCC[C@@H](C)O3)cc1,inactive
19,CC(=O)[C@]1(O)Cc2c(O)c3c(c(O)c2[C@@H](O[C@@H]2C[C@@H](N)[C@H](O)[C@@H](C)O2)C1)C(=O)c1c(O)cccc1C3=O,active
20,C[C@@H]1CCCCO[C@@H](CN(C)C(=O)NC2CCCCC2)[C@H](C)CN([C@@H](C)CO)C(=O)c2cc(NC(=O)CCC(F)(F)F)ccc2O1,inactive
21,O=C(C[C@@H]1C=C[C@H](NC(=O)Nc2ccc3c(c2)OCO3)[C@H](CO)O1)NCCCN1CCOCC1,inactive

row,Structure (SMILES),cytotoxicity call
1,C[C@H]1CN([C@@H](C)CO)C(=O)c2c(c3ccccc3n2C)-c2ccccc2CO[C@@H]1CN(C)C(=O)NC1CCCCC1,inactive
2,C[C@H]1CN([C@@H](C)CO)C(=O)Cc2cc(NC(=O)Nc3ccc(C(F)(F)F)cc3)ccc2O[C@H]1CN(C)C(=O)NC1CCCCC1,inactive
3,CC(=O)N(C)C[C@@H]1Oc2ncc(C#CC(C)(C)O)cc2C(=O)N([C@@H](C)CO)C[C@@H]1C,active
4,C[C@@H]1CN([C@H](C)CO)C(=O)c2cc(NC(=O)Nc3ccc(F)cc3)ccc2O[C@H]1CN(C)CC1CCCCC1,inactive
5,COc1ccc(-c2cnc3c(c2)C(=O)N([C@@H](C)CO)C[C@@H](C)[C@@H](CN(C)C(=O)Cc2cccnc2)O3)cc1,inactive
6,COc1ccc(NC(=O)Nc2ccc3c(c2)CC(=O)N([C@H](C)CO)C[C@H](C)[C@H](CN(C)Cc2ccc(Cl)c(Cl)c2)O3)cc1,inactive
7,O=C(C[C@H]1CC[C@H]2[C@@H](COC[C@@H](O)CN2Cc2cc(F)ccc2F)O1)N[C@H]1CCN(Cc2ccccc2)C1,inactive
8,CO[C@H]1/C=C\O[C@@]2(C)Oc3c(C)c(O)c4c(O)c(c(/C=N/N=C/N5CCCCC5)c(O)c4c3C2=O)NC(=O)/C(C)=C\C=C/[C@H](C)[C@H](O)[C@@H](C)[C@@H](O)[C@@H](C)[C@H](OC(C)=O)[C@@H]1C,active
9,CC(C)[Si](C#Cc1ccc(Oc2ccccc2)cc1)(O[Si](C#Cc1ccc(Oc2ccccc2)cc1)(C(C)C)C(C)C)C(C)C,inactive
10,C[C@@H]1CN([C@@H](C)CO)C(=O)c2cc(NS(=O)(=O)c3cccs3)ccc2O[C@@H](C)CCCCO[C@@H]1CN(C)Cc1ccc2c(c1)OCO2,inactive
11,C[C@@H]1CN([C@@H](C)CO)C(=O)Cc2cc(NC(=O)Nc3ccc(F)cc3)ccc2O[C@@H]1CN(C)C(=O)Nc1cccc2ccccc12,inactive
12,CCC1OC(=O)C(C)C(=O)C(C)C(OC2OC(C)CC(N(C)C)C2O)C(C)(OC)CC(C)C(=O)C(C)C2N(CCCCn3cnc(-c4cccnc4)c3)C(=O)OC12C (configuration not stated),inactive
13,C[C@H]1CN([C@@H](C)CO)C(=O)c2cccc(NC(=O)C3CCOCC3)c2O[C@H]1CN(C)Cc1ccccc1,inactive
14,COc1ccc(NC(=O)N(C)C[C@@H]2Oc3c(NC(=O)C4CCOCC4)cccc3C(=O)N([C@@H](C)CO)C[C@@H]2C)cc1,inactive
15,C[C@@H]1CCCCO[C@@H](CN(C)Cc2ccc(C(F)(F)F)cc2)[C@H](C)CN([C@H](C)CO)C(=O)c2cc(NC(=O)c3ccncc3)ccc2O1,inactive
16,C[C@@H]1CCCCO[C@@H](CN(C)Cc2ccccc2)[C@@H](C)CN([C@H](C)CO)C(=O)c2cc(NC(=O)Nc3ccc(C(F)(F)F)cc3)ccc2O1,inactive
17,Cn1cncc1CN1CCO[C@]2(COCCN(S(C)(=O)=O)C2)C1,inactive
18,CC(C)CC#Cc1ccc2c(c1)O[C@H](CN(C)C(=O)c1ccncc1)[C@H](C)CN([C@@H](C)CO)S2(=O)=O,inactive
19,C[C@@H]1CN([C@H](C)CO)C(=O)c2cccc(NC(=O)Nc3ccc4c(c3)OCO4)c2O[C@H]1CN(C)Cc1ccc(-c2ccccc2)cc1,inactive
20,C[C@H]1CN([C@@H](C)CO)C(=O)c2cc(NC(=O)Cc3cn(C)c4ccccc34)ccc2O[C@H]1CN(C)Cc1ccc(Cl)c(Cl)c1,inactive
